The list is not random: actives were taken first. Their share in the collection is about 7.9%.
HT1080-NT tox: qHTS for induction of synthetic lethality in tumor cells producing 2HG: qHTS for the HT-1080-NT fibrosarcoma cell line | HT-1080-NT fibrosarcoma viability, CellTiter-Glo ATP luminescence, 48 h | Potency, µM (series often up to 46.1 µM), usual class: cytotoxic | actives 1.6% (n = 360,000) | AID 686970, 2013;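 also: NT is the 2HG producing partner of a matched IDH1 knockdown line; nearly all actives have a fitted effect of over 55% in size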
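HT-1080-NT; 750 cells/well; 5% FBS RPMI; 48 h compound, 37 degrees C; CellTiter-Glo luminescence; curve fitting and curve-class assignment.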
SW480 rerep: A quantitative high throughput screen for small molecules that induce DNA re-replication in SW480 colon adenocarcinoma cells; AID 624297, 2012; Potency, µM (highest dose often 46.1 µM), hits mostly activators; actives 1.8% (n = 340,000); SW480 DNA re-replication, Hoechst DNA content imaging, 48 h; also: nearly all actives have a fitted effect of over 55% in size
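SW480 cells exposed to compounds for 48 hr at 37 C, 5% CO2, then Hoechst-stained 40 min. Nuclear DNA content imaged by fluorescence scanning (405 nm excitation, 500-530 nm emission); re-replication scored as increased high-intensity nuclei.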
KB-3-1 cytotox: qHTS assay for MDR1-selective chemotherapeutics: Primary screen using the parental adenocarcinoma cell KB-3-1 | actives 1.4% (n = 400,000) | Potency, µM (doses to about 46.1 µM), usual class: cytotoxic | KB-3-1 viability, CellTiter-Glo ATP luminescence, 72 h; also: nearly all actives have a fitted effect of over 60% in size
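Parental KB-3-1 adenocarcinoma cells in phenol-red-free DMEM with 10% FBS were pin-treated with compounds at several concentrations, incubated 72 h at 37 °C, and viability read by CellTiter-Glo luminescence; concentration-effect curves were fitted after normalization.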
MCF10A rerep: A quantitative high throughput screen for small molecules that induce DNA re-replication in MCF 10a normal breast cells. MCF 10A DNA re-replication, Hoechst nuclear intensity, 48 h. actives 2.9% (n = 350,000). Potency, µM (doses to about 46.1 µM), usual class: activators; also: nearly all actives have a fitted effect of over 50% in size
HT1080 IDH1KD tx: qHTS for induction of synthetic lethality in tumor cells producing 2HG: qHTS for the HT-1080-IDH1KD cell line. HT-1080 IDH1 knockdown viability, ATP luminescence, 48 h. Potency, µM (top dose mostly 46.1 µM), most hits filed as cytotoxic. actives 2% (n = 360,000)
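% activity derives from luminescence (CellTiter-Glo), normalised to DMSO and no-cell wells. HT-1080-IDH1KD cells, 750/well, had 48 h compound exposure at 37 °C.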
KB-V1 cytotox: qHTS assay for MDR1-selective chemotherapeutics: Primary screen using the drug-selected MDR subline cells KB-V1 | KB-V1 MDR cells viability, CellTiter-Glo, 72 h | Potency, µM (series often up to 46.1 µM), most hits filed as cytotoxic | actives 3.4% (n = 400,000) | AID 1347076, 2019; also: nearly all actives have a fitted effect of over 60% in size
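Readout: CellTiter-Glo luminescence, 10 min after addition. Cells: KB-V1 MDR subline, 72 h at 37 degrees C with compound. Analysis: corrected, normalized data fitted to concentration-effect curves.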
Each line names hits and unclear results; the compound was inactive in the other large screens; ! = not confirmed by another sample. Calls follow the shape of the dose curve; as a rule, active = well fitted curve in the direction sought with a large enough effect; inconclusive = small, poorly fitted or top-dose-only effect, or another doubt; inactive = no such curve, though single readings can be large; an effect the other way counts as inactive or inconclusive.

CCOc1ccccc1NC(=O)CN1c2ccccc2S(=O)(=O)c2ccccc21	none (no result: HT1080-NT tox, SW480 rerep, MCF10A rerep, HT1080 IDH1KD tx)
CC1=CC(=O)C=C(C)C1=NOC(=O)/C=C\c1ccccc1	SW480 rerep 5.8µM, MCF10A rerep inconclusive
O=C(c1ccco1)N1CCN(c2nnc(-c3ccccc3)c3ccccc23)CC1	KB-V1 cytotox 16µM
COc1ccc(CC2S/C(=N/N=C/c3ccc(O)cc3)NC2=O)cc1 (configuration not stated)	none
CCC(=O)O[C@]1(C(=O)CCl)[C@@H](C)CC2C3C[C@H](F)C4=CC(=O)C=CC4(C)[C@@]3(F)C(O)CC21C (some centres not stated)	none (no result: HT1080-NT tox, KB-3-1 cytotox, HT1080 IDH1KD tx, KB-V1 cytotox)
CCOCCn1c(COc2ccc(C)cc2)nc2ccccc21	KB-3-1 cytotox inconclusive, KB-V1 cytotox 16µM
O=S1(=O)C[C@@H](N2CCN(CC3CC3)CC2)[C@H](COCc2ccccc2)N1	none (no result: SW480 rerep, MCF10A rerep)
Cc1nc(N2N=C(c3ccc(Cl)cc3)CC2c2ccco2)sc1C(=O)N(C)C (configuration not stated)	SW480 rerep 18.4µM, MCF10A rerep 23.1µM, HT1080 IDH1KD tx inconclusive, KB-V1 cytotox inconclusive
C(C#CCCCCCCCCC[n+]1ccccc1)#CCCCCCCCCC[n+]1ccccc1	HT1080-NT tox 8.2µM, SW480 rerep inconclusive, KB-3-1 cytotox 3.7µM!, MCF10A rerep inconclusive, HT1080 IDH1KD tx 7.3µM
Cc1cccc(C(=O)NCc2nnc(SCC(=O)NC(C)c3ccccc3)n2C)c1 (configuration not stated)	SW480 rerep 18.4µM
COc1cccc(Cn2c(=O)c3[nH]cnc3n(-c3ccccc3C)c2=O)c1	none
Cc1ccccc1N(CC(=O)N/N=C/c1ccc(F)cc1)C(=O)c1ccccc1	none
Cc1ccc(C(=O)OCC(=O)Nc2ccccc2C(F)(F)F)cc1S(=O)(=O)N1CCCCC1	none
Cc1cn([C@H]2C[C@H](O)[C@@H](/C=C/C(=O)NCCc3ccc4c(c3)OCO4)O2)c(=O)[nH]c1=O	none (no result: SW480 rerep, MCF10A rerep)
O=C(CCCOc1ccc(Cl)cc1Cl)Nc1cccnc1	KB-V1 cytotox 18µM
O=S(=O)(c1ccc(F)cc1)c1nc(-c2ccccc2F)oc1N1CCCCC1	KB-V1 cytotox 3.7µM
O=C(NCc1ccccc1Cl)c1[nH]c(C(F)(F)F)nc1-c1ccccc1	none (no result: SW480 rerep, MCF10A rerep)
Cc1cccc2c(=O)n3c(cc12)-c1[nH]c2ccccc2c1CC3	HT1080-NT tox inconclusive, SW480 rerep inconclusive, MCF10A rerep 21µM
Cc1cccc(C)c1NC(=O)C(c1ccnc2ccccc12)n1c(=O)c(-c2ccco2)nc2ccccc21 (configuration not stated)	none (no result: SW480 rerep, MCF10A rerep)
O=C(CCl)NN1C(=O)NC(c2ccccc2)(c2ccccc2)C1=O	HT1080-NT tox inconclusive, SW480 rerep inconclusive, KB-3-1 cytotox inconclusive, MCF10A rerep inconclusive, HT1080 IDH1KD tx 16µM
Cc1ccc(CNC(=O)C2CCCN(S(=O)(=O)N3CC(C)CC(C)C3)C2)cc1 (configuration not stated)	HT1080-NT tox inconclusive
CSCCNC(=O)C1(C)CCN1C(=O)C/C=C/c1ccccc1 (configuration not stated)	KB-V1 cytotox inconclusive (no result: SW480 rerep, MCF10A rerep)
CCOC(=O)C(CS)NCCN[C@@H](CS)C(=O)OCC (some centres not stated)	none (no result: HT1080-NT tox, KB-3-1 cytotox, HT1080 IDH1KD tx, KB-V1 cytotox)
CCOC(=O)c1[nH]c2ccccc2c1NC(=O)c1ccc(OCC)cc1	none (no result: HT1080-NT tox, SW480 rerep, MCF10A rerep, HT1080 IDH1KD tx)
CC(NCCC(c1ccccc1)c1ccccc1)c1ccccc1 (configuration not stated)	HT1080-NT tox inconclusive, SW480 rerep 7.3µM, MCF10A rerep inconclusive, HT1080 IDH1KD tx inconclusive, KB-V1 cytotox inconclusive
C[C@H](CO)N1C[C@H](C)[C@@H](CN(C)Cc2ccc(-c3ccccc3)cc2)Oc2c(NC(=O)Nc3ccc(C(F)(F)F)cc3)cccc2C1=O	none
O=C(CCCN1C(=O)/C(=C/c2ccccc2OC(F)F)SC1=S)Nc1cccnc1	SW480 rerep inconclusive, KB-3-1 cytotox inconclusive, MCF10A rerep 23µM, KB-V1 cytotox inconclusive
COCCNC(=O)c1ccccc1NC(=O)CCSc1ccccc1	MCF10A rerep 1.3µM, KB-V1 cytotox inconclusive
CC(=O)c1cccc(OCc2cc(C(=O)NCCC3=CCCCC3)no2)c1	none
O=C(COc1ccc([N+](=O)[O-])cc1)N(Cc1ccccc1)Cc1ccccc1	KB-V1 cytotox 18µM
COc1ccc(OCc2cc(C(=O)N(C)C(C)c3ccon3)no2)c(Cl)c1 (configuration not stated)	KB-V1 cytotox inconclusive
O=C1c2ccccc2C(=O)N1OS(=O)(=O)c1ccc(F)cc1	none
O=C(COc1ccc([N+](=O)[O-])cc1)NNC(=O)Nc1ccccc1F	HT1080-NT tox 4.1µM, HT1080 IDH1KD tx 3.7µM
C[C@H](CO)N1C[C@H](C)[C@H](CN(C)S(=O)(=O)c2cccs2)Oc2ccc(NC(=O)Nc3ccc4c(c3)OCO4)cc2CC1=O	HT1080-NT tox inconclusive, SW480 rerep 16µM, KB-3-1 cytotox inconclusive, MCF10A rerep inconclusive, HT1080 IDH1KD tx inconclusive, KB-V1 cytotox inconclusive
Cc1ccc(-n2c(C)cc(C(=O)CSc3n[nH]c(N)n3)c2C)cc1	KB-3-1 cytotox 20.6µM, HT1080 IDH1KD tx inconclusive
CC(c1ccco1)N(C(=O)c1ccc(Cl)c([N+](=O)[O-])c1)c1ccccn1 (configuration not stated)	MCF10A rerep inconclusive
C#CCOCCOCCOCCNc1nc(N2CCOCC2)nc(N2CCN(C(=O)CCCCCCCCCCNC(=O)[C@@H]([C@H](C)CC)n3cc(CCCCCN)nn3)CC2)n1	SW480 rerep inconclusive, MCF10A rerep 12µM
O=C(Nc1ccc(Oc2ccc(NC(=O)Nc3ccccc3Cl)cc2)cc1)Nc1ccccc1Cl	SW480 rerep 12µM, KB-3-1 cytotox inconclusive, MCF10A rerep inconclusive
COc1ccc(C2=C(C)C(=O)N(Cc3ccc(C(=O)Nc4cccc(F)c4)cc3)S2(=O)=O)cc1	none (no result: HT1080-NT tox, SW480 rerep, MCF10A rerep, HT1080 IDH1KD tx)
CCc1noc(C)c1C(=O)NCCN1C(=O)S/C(=C\c2ccc(OC)cc2)C1=O	none
CCCc1cc(C(=O)N(C)CC(=O)Nc2ccc(OCC)c(OCC)c2)sc1C	KB-3-1 cytotox inconclusive, MCF10A rerep 0.46µM, KB-V1 cytotox inconclusive
CCOC(=O)C1NN=C(C(=O)c2ccccc2)C1c1ccccc1 (configuration not stated)	KB-V1 cytotox 20.6µM
Cc1ccc(NS(=O)(=O)c2ccc(-c3cnc(C4CC4)o3)cc2)c(C)c1	HT1080-NT tox inconclusive, SW480 rerep 9.2µM, KB-3-1 cytotox 2.06µM, MCF10A rerep 0.731µM, HT1080 IDH1KD tx 0.82µM, KB-V1 cytotox 2.59µM
O=C(CCCCn1c(=O)c2ccccc2n(Cc2cccc(Cl)c2)c1=O)NCc1ccc2c(c1)OCO2	KB-3-1 cytotox inconclusive (no result: HT1080-NT tox, SW480 rerep, MCF10A rerep, HT1080 IDH1KD tx)
